The text below walks through data of PubChem BioAssay (NCATS).

Values without a mark were called inactive. Records with an inconclusive call do not appear. The source made the active and inactive calls. Unless noted, calls follow the shape of the dose curve; as a rule, active = well fitted curve in the direction sought with a large enough effect; inconclusive = small, poorly fitted or top-dose-only effect, or another doubt; inactive = no such curve, though single readings can be large; an effect the other way counts as inactive or inconclusive.

Assay [1] concerns the target Lysosomal acid glucosylceramidase (Homo sapiens) (UniProt P04062). In words: Glucocerebrosidase-p2 (AID 348; in the data active = potency below about 10 µM; also: potency is read from the fitted curve at half-maximal effect). The note with it: purified GBA, blue fluorogenic substrate, 40 min. The method in brief: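 Normal human glucocerebrosidase (0.2 nM) with blue fluorogenic substrate (80 uM final) in citrate/phosphate pH 5.9 with 10mM sodium taurocholate, 0.01% tween-20; 40 min RT, NaOH/glycine stop; fluorescence Ex 365/Em 440; AC50 from a titration from 0.6 nM upwards.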

Assay [2] can be described thus: AP1 Signaling Pathway (AID 357; active = well fitted curve in either direction with a large enough effect, not every such curve was filed as active; also: % is scaled to controls: 0 for no effect and ±100 for the full control effect). The note with it: ME-180 AP-1-bla reporter, EGF-induced, beta-lactamase ratio, 5 h; at 7.69 µM (top of the series) unless noted. The method in brief: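 AP-1-bla ME-180 cells, Opti-MEM + 0.5% dialyzed FBS, plated overnight 37 °C. Cpd titration + EC50 EGF, 5 h 37 °C. CCF4 2.5 h RT; ex 405, em 460/530 ratio → %activity, AC50.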
The target of assay [3] is Cytochrome P450 1A2 (Homo sapiens) (UniProt P05177). In words: p450-cyp1a2 (AID 410; calls by dose curve; also: potency is read from the fitted curve at half-maximal effect). The note with it: recombinant CYP1A2, luciferin-ME demethylation, luminescence; series mostly up to 57 µM. The method in brief:
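20nM CYP1A2, 100uM Luciferin-ME (=Km), 100mM KPO4; cpd 10 min RT; +NADPH regen, 60 min RT; stop/detect 20 min; luminescence. Normalized to furafylline 57 uM = full inhibition.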

The nature of assay [4]: NFAT Signaling Pathway (AID 444; active = well fitted curve in either direction with a large enough effect, not every such curve was filed as active;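 also: carbachol stimulus at about its EC50 of 1 µM final; % is scaled to controls: 0 for no effect and ±100 for the full control effect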). The note with it: Jurkat NFAT-bla M1, carbachol, beta-lactamase ratio, 5 h; at 7.69 µM (top of the series) unless noted. The method in brief:
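Jurkat cells carrying an NFAT-driven β-lactamase reporter and co-transfected muscarinic M1 receptor were treated with compound plus carbachol (1 uM final, an EC50 level) for 5 h at 37 °C. CCF4 loading followed for 1 h at RT; 460/530 nm ratio gave %activity.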

Assay [5] can be described thus: Stat Signaling Pathway (AID 446; active = well fitted curve in either direction with a large enough effect, not every such curve was filed as active;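 also: ME-180 cervical cancer cells given 40 pM IL-6 alongside compound; SIE-controlled beta-lactamase reporter measured as 460/530 nm FRET emission ratio; % is scaled to controls: 0 for no effect and ±100 for the full control effect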). The note with it: ME-180 (cervical carcinoma) SIE beta-lactamase reporter, IL-6 stimulated, 5 h; at 7.69 µM (top of the series) unless noted. The method in brief:
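Emission at 460 and 530 nm (excitation 405 nm) reports SIE-controlled beta-lactamase in ME-180 cells. Cells received compound with 40 pM IL-6 for 5 hrs at 37 C; data scaled between 300 pM IL-6 and 125 nM JAK-inhibitor controls.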

Assay [6] has as its target Glucocorticoid receptor (Homo sapiens) (UniProt P04150). In words: GR-GFP Redistribution (AID 450;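 active = compounds whose dose series gives a full or clear partial fitted curve of increased nuclear translocation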; also: potency is read from the fitted curve at half-maximal effect). The note with it: U2OS GR-GFP nuclear translocation, laser cytometry, 2 h.
The target is the same in assay [7]. The experiment in a line: GR-EFC Redistribution (AID 451; calls by dose curve; also: potency is read from the fitted curve at half-maximal effect). The note with it: CHO-K1 GR-EFC translocation, beta-gal luminescence, 2 h. The method in brief: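 CHO-K1 cells stably expressing nuclear-localized β-gal enzyme acceptor and GR fused C-terminally to the enzyme donor fragment; ligand-driven nuclear translocation restores β-gal by complementation. Compounds titrated up to 46 uM final, 2 h at 37 °C; luminescence read.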

The target in assay [8] is Mitogen-activated protein kinase 10 (Mus musculus) (UniProt Q61831). In words: JNK3 AlphaScreen Assay (AID 530; active = well fitted curve in either direction with a large enough effect, not every such curve was filed as active;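 also: kinase came from lysate of stimulated human HepG2 cells; % is scaled to controls: 0 for no effect and ±100 for the full control effect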). The note with it: JNK3 lysate, c-Jun phosphorylation; series mostly up to 57.1 µM. The method in brief: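 Biotinylated GST-cJun(1-79) served as substrate for JNK3 in HepG2 lysates stimulated with IL-1beta and TNF-alpha. ATP was 10 uM final, pH 7.6. Ser73 phosphorylation was quantified by AlphaScreen (680 nm excitation).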
On the technique in general: In Alpha technology, singlet oxygen from a donor bead excites a nearby acceptor bead.

In assay [9] the target is 3',5'-cyclic-AMP phosphodiesterase 4B (Homo sapiens) (UniProt Q07343). In words: qHTS Assay for Inhibitors of PDE-IV (AID 607; active = well fitted activation curve with a large enough effect in the main read-out, with a control signal flat, not every such curve was filed as active; also: % of control where 0% means no effect). The note with it: HEK293 ACTOne CNG channel cells, membrane potential fluorescence; series mostly up to 22.9 µM. The method in brief: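 The readout is membrane depolarisation from a cAMP-sensing CNG channel, detected with a potential dye at ex 535/em 590. Cells were HEK293-derived (endogenous PDE-IV) at 1000 cells/well, titrated up to 22.9 uM final.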

Assay [10] deals with Cytochrome P450 3A4 (Homo sapiens) (UniProt P08684). In words: qHTS Assay for Activators of Cytochrome P450 3A4 (AID 885). Also: nearly all actives have a fitted effect of over 65% in size. The note with it: recombinant CYP3A4, Luciferin-PPXE luminescence, 60 min; series mostly up to 57.1 µM. The method in brief:
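Activators are scored by enhanced luminescence from CYP3A4 conversion of luciferin-PPXE (25uM, equal to KM) to luciferin, after 60 min at RT with an NADPH-regenerating system.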

The target of assay [11] is Dual specificity protein kinase CLK4 (Homo sapiens) (UniProt Q9HAZ1). In words: qHTS Assay for Inhibitors of CDC-like Kinase 4 (ADP-Glo Assay) (AID 1771). Also: nearly all actives have a fitted effect of over 70% in size. Also: potency is read from the fitted curve at half-maximal effect. The note with it: recombinant CLK4, ADP-Glo luminescence; series mostly up to 80 µM. The method in brief:
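25 nM Clk4, 100 uM RS peptide, 1 uM ATP (final); 2 mM MgCl2, 0.5 mM EGTA, 2.5 mM DTT, 0.01% Triton X-100; 1 hr RT. ADP-Glo readout: ATP depletion 45 min, conversion/luciferase 30 min, luminescence.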
(In general: Quantitative high-throughput screening tests each substance at several concentrations.)

Assay [12] shares this target. In words: qHTS Assay for Inhibitors of CDC-like Kinase 4 (ADP-FP Assay) (AID 1795). Also: % is scaled to controls: 0 for no effect and ±100 for the full control effect; nearly all actives have a fitted effect of over 60% in size. The note with it: Transcreener ADP fluorescence polarization; series mostly up to 50 µM. The method in brief:
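Recombinant human Clk4 (6.25 nM) phosphorylated RS repeat peptide (100 uM) with 1 uM ATP in Tris pH 7.5/MgCl2/EGTA/DTT/Triton buffer for one hour. ADP was quantified by Transcreener competitive fluorescence polarization against an ADP calibration curve.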

The target of assay [13] is Ubiquitin carboxyl-terminal hydrolase 1 (Homo sapiens) (UniProt O94782). The experiment in a line: Inhibitors of USP1/UAF1: Pilot qHTS (AID 504865).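 Also: rhodamine fluorescence freed from ubiquitin-rhodamine substrate followed over time; top concentration of the series differs between compounds; % is scaled to controls: 0 for no effect and ±100 for the full control effect; nearly all actives have a fitted effect of over 35% in size.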 The note with it: purified USP1/UAF1, Ub-rhodamine cleavage fluorescence; series mostly up to 54.9 µM. The method in brief: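 USP1/UAF1 complex (1nM) preincubated with compound 15 min at room temperature, then Ub-Rho substrate (150nM final) added. Fluorescence read kinetically at 480/540 nm, 6 reads every 60 seconds. Buffer: 50mM HEPES pH 7.8, 0.5mM EDTA, 0.1 mg/ml BSA, 1mM TCEP, 0.01% Tween-20.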

Assay [14] in a line: Primary qHTS for small molecule stabilizers of the endoplasmic reticulum resident proteome: Secreted ER Calcium Modulated Protein (SERCaMP) assay (AID 1508630). Also: % is scaled to controls: 0 for no effect and ±100 for the full control effect. The note with it: SH-SY5Y GLuc-SERCaMP (Gaussia luciferase released on ER calcium loss) secretion, thapsigargin, luminescence; series mostly up to 38.4 µM. The method in brief:
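The SH-SY5Y reporter protocol was run at 3 concentrations up to 38.3 uM (primary) or 11 concentrations (follow-up): 16 h compound, 100 nM thapsigargin for 4 h, then extracellular luciferase luminescence.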

The target of assay [15] is Cytochrome P450 2C9 (Homo sapiens) (UniProt P11712). In words: qHTS Assay for Inhibitors and Substrates of Cytochrome P450 2C9 (AID 883). Also: % is scaled to controls: 0 for no effect and ±100 for the full control effect; nearly all actives have a fitted effect of over 60% in size. The note with it: recombinant CYP2C9, luciferin-H luminescence, 60 min; series mostly up to 57.1 µM. The method in brief: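 Human CYP2C9 (10nM) hydroxylated Luciferin-H (100uM, at its KM) to luciferin in 25mM KPO4. Compound was preincubated 10 min at 37C, then NADPH regeneration started a 60 min reaction at 37C. Luminescence was read after detection reagent, normalized to 57uM sulphaphenazole.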

The target of assay [16] is Cytochrome P450 3A4 (Homo sapiens) (UniProt P08684). In words: qHTS Assay for Inhibitors and Substrates of Cytochrome P450 3A4 (AID 884). Also: nearly all actives have a fitted effect of over 50% in size. Also: potency is read from the fitted curve at half-maximal effect. The note with it: recombinant CYP3A4, Luciferin-PPXE luminescence; series mostly up to 57.1 µM. The method in brief:
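Luminescent readout of luciferin produced by CYP3A4 (20 nM) dealkylation of Luciferin-PPXE, 25 uM (its KM). NADPH-driven reaction ran 60 min at RT after 10 min compound preincubation; data scaled to 57 uM ketoconazole as 100% inhibition.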

Sequence of 3',5'-cyclic-AMP phosphodiesterase 4B (Homo sapiens) (Q07343 whole entry, looked up): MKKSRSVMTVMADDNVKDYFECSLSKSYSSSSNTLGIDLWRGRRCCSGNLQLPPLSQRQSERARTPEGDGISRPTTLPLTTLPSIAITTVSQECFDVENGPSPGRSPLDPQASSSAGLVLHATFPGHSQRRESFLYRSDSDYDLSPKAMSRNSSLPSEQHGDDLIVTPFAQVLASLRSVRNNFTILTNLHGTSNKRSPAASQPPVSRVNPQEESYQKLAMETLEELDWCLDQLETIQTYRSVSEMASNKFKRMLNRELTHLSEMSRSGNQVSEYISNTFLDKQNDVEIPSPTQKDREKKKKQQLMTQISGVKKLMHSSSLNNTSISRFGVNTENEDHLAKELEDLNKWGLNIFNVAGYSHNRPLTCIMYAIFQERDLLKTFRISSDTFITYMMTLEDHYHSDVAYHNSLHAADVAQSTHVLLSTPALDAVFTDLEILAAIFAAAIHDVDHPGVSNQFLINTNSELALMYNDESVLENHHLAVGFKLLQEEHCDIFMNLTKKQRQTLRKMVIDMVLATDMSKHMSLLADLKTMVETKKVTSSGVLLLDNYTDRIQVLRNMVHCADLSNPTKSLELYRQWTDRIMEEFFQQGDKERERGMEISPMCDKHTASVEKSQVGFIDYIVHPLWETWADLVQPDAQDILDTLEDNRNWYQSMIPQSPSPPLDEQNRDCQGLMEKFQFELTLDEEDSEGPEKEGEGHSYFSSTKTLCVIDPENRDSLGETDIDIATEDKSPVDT
Sequence of Ubiquitin carboxyl-terminal hydrolase 1 (Homo sapiens) (O94782 whole entry, looked up): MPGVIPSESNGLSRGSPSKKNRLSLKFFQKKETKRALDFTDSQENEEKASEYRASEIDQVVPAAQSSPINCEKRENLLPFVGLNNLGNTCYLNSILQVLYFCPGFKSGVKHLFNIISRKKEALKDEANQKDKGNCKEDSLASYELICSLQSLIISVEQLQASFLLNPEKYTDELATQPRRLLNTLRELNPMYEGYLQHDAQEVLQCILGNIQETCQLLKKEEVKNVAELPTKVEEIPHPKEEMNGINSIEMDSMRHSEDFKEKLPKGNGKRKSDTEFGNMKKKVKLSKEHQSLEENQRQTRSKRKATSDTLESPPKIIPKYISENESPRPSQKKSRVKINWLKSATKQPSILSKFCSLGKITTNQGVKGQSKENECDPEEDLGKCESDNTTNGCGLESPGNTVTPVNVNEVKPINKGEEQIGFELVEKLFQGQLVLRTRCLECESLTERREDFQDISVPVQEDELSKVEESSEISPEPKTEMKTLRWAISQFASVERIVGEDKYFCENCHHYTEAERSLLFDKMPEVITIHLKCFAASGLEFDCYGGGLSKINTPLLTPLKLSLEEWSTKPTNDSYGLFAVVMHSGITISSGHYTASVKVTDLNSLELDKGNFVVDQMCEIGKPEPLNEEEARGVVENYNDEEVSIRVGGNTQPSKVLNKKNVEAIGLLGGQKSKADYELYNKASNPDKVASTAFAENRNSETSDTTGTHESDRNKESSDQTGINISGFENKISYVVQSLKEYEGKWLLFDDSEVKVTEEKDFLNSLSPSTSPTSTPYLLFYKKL
Sequence of Cytochrome P450 1A2 (Homo sapiens) (P05177 whole entry, looked up): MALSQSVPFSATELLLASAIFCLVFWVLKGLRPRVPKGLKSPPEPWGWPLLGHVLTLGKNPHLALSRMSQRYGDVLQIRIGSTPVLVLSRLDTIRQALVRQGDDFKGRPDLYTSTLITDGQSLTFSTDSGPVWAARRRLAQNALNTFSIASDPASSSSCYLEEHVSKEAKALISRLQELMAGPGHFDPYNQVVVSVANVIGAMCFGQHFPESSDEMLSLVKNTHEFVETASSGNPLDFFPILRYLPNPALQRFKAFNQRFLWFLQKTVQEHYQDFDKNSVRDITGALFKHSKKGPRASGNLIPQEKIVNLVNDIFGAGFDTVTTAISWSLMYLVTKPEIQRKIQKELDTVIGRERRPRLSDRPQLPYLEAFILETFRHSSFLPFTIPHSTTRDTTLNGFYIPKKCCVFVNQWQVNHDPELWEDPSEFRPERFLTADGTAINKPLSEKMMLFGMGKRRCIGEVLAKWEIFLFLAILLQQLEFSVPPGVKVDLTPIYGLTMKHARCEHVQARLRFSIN
Sequence of Lysosomal acid glucosylceramidase (Homo sapiens) (P04062 whole entry, looked up): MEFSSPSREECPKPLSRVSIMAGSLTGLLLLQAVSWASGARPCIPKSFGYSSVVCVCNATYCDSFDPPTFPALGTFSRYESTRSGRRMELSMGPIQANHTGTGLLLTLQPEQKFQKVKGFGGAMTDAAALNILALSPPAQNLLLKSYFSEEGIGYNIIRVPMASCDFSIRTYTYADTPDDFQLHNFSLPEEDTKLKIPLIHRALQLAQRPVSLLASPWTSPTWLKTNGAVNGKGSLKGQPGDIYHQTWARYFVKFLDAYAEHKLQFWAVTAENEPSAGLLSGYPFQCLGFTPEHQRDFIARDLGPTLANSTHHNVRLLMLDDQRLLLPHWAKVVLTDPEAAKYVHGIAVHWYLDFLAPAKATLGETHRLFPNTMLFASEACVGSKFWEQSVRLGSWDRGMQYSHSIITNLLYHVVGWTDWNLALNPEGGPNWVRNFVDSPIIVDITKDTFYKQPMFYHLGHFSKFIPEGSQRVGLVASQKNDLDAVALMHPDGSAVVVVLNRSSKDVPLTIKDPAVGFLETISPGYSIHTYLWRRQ
Sequence of Cytochrome P450 3A4 (Homo sapiens) (P08684 whole entry, looked up): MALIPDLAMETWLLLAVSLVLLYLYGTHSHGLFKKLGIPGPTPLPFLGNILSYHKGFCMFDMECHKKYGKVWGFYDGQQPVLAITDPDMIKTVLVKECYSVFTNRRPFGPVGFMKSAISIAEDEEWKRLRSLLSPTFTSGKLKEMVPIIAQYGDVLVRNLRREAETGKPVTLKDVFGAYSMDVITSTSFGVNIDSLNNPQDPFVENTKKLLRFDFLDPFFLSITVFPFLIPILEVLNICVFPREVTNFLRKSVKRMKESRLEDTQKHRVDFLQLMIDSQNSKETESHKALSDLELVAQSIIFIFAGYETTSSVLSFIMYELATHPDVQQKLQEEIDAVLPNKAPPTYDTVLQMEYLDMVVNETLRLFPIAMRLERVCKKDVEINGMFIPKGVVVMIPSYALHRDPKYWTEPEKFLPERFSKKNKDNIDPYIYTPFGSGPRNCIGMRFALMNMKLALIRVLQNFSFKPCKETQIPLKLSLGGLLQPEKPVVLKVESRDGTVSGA
Sequence of Dual specificity protein kinase CLK4 (Homo sapiens) (Q9HAZ1 whole entry, looked up): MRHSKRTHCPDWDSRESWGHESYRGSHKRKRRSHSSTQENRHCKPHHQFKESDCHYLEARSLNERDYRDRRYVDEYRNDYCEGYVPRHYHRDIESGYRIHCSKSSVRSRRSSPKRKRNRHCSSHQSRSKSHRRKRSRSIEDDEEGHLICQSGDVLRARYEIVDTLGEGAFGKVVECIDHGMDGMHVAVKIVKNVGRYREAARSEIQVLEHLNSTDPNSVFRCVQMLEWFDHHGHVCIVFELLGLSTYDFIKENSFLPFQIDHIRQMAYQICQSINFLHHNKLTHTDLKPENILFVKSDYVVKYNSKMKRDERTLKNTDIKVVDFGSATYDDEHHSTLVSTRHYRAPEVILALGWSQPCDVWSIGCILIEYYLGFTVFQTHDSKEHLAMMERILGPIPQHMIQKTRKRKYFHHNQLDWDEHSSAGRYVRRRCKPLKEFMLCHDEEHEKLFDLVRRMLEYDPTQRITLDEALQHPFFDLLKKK
Sequence of Glucocorticoid receptor (Homo sapiens) (P04150 whole entry, looked up, the tested form may be a part): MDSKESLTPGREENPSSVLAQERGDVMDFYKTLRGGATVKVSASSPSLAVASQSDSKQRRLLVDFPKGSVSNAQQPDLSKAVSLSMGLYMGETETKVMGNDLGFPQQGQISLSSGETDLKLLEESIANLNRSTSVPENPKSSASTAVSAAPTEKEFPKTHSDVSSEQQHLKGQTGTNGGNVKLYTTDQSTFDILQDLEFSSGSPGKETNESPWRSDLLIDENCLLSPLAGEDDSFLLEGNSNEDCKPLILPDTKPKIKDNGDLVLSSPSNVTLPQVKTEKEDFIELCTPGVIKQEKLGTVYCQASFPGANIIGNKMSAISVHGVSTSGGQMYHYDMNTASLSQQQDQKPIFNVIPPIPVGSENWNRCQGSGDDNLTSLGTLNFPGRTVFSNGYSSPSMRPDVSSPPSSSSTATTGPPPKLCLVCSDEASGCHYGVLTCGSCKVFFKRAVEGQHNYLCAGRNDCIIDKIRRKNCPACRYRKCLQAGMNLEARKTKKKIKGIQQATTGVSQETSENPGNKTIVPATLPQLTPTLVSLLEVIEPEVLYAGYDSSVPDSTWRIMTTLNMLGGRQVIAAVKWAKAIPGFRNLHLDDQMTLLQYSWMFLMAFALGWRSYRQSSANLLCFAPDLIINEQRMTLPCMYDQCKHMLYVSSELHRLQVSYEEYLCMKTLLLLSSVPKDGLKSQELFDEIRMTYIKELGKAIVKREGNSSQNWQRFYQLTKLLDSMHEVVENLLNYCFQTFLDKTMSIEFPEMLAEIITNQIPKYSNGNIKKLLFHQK
Sequence of Cytochrome P450 2C9 (Homo sapiens) (P11712 whole entry, looked up): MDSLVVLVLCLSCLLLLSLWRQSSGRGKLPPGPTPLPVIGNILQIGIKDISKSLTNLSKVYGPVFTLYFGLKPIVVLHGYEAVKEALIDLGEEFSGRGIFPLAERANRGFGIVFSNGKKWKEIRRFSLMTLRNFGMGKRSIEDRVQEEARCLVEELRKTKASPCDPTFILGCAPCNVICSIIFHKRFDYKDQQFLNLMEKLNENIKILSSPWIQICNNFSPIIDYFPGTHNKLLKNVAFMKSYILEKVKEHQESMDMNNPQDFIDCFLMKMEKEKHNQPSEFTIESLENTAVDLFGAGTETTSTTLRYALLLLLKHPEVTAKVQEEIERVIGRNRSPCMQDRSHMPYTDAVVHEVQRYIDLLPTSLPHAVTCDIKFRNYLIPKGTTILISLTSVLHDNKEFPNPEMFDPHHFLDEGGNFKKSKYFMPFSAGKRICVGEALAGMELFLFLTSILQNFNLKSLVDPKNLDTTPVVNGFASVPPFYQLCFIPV

As for `Cc1cnc(CNc2nc(-c3ccccc3C)nc3ccccc23)cn1`, the Potency is greater than 11.4 µM in assay [1], 3.16 µM (active) in assay [3], greater than 46 µM in assay [6] and greater than 46 µM in assay [7]. For the same compound, the activity change, negative = inhibition is -8.73% in assay [2] and -6.95% in assay [4]. In addition, the activity, negative = inhibition in [5] was -5.75%. Further, the Potency entry in [8], in assay [9], in [10], in assay [11], in assay [12] and in assay [13] was “inactive” throughout. The result in [14] was inactive.

Regarding `COc1cccc(Cn2c(=O)c(-c3cc(F)cc(F)c3)nc3cnc(N4CCOCC4)nc32)c1`, the values for the Potency in assay [1], in [6] and in assay [7] were greater than 11.4 µM, greater than 9.22 µM and greater than 46 µM, respectively. Further, the activity change, negative = inhibition in assay [4] is 5.53%. The activity, negative = inhibition in assay [5] is 24.5%. Moreover, the Potency result in assay [8], in assay [9], in assay [15], in [11], in assay [12] and in [13] was “inactive” throughout. Further, the result in assay [14] was inactive.

On to `CNc1cc(-c2ccccc2C)ncn1`, for which the Potency is greater than 11.4 µM in [1], 10 µM (active) in assay [3], greater than 46 µM in [6] and greater than 46 µM in [7]. Further, the activity change, negative = inhibition is 2.36% in [2] and 2.04% in [4]. Moreover, in assay [5], the activity, negative = inhibition is 13.3%. Further, the Potency result in assay [8], in [9], in assay [12] and in [13] was “inactive” each time. Besides, the result in assay [14] was inactive.

As for `COCCn1c(=O)c(-c2cccc(C#N)c2)nc2cnc(Nc3ccccc3)nc21`, the Potency is greater than 11.4 µM in assay [1], 2.51 µM (active) in assay [3], greater than 9.22 µM in assay [6] and greater than 46 µM in assay [7]. For the same compound, the activity change, negative = inhibition in [2] was -6.21%; in [4] it was 3.3%. Moreover, in assay [5], the activity, negative = inhibition is -15.6%. Further, the Potency result in [8], in [9], in assay [12] and in assay [13] was “inactive” each time. In addition, the outcome in assay [14] was inactive.

Turning to `Cc1noc(C)c1-c1cncnc1Nc1ccccc1`, the Potency was greater than 2.29 µM in assay [1], greater than 46 µM in [6], greater than 46 µM in assay [7] and 3.16 µM (active) in assay [16]. In addition, the activity change, negative = inhibition was 13.6% in assay [2] and 11.7% in assay [4]. For the same compound, in assay [5], the activity, negative = inhibition is 10.3%. In addition, the Potency entry in assay [8], in assay [9], in assay [10], in assay [11], in assay [12] and in assay [13] was “inactive” in each case. Also, the result in assay [14] was inactive.

On to `COc1ccccc1-c1nc(N2CCOCC2)c2ccccc2n1`, for which the Potency is greater than 11.4 µM in assay [1]; 0.501 µM (active) in assay [3]; greater than 46 µM in assay [6]; greater than 46 µM in [7]; 20 µM (active) in assay [11]. Further, the activity change, negative = inhibition in assay [2] was -9.32%; in assay [4], 10.4%. In [5], the activity, negative = inhibition was 14.3%. In addition, the Potency entry in [8], in assay [10], in assay [12] and in [13] was “inactive” in each case. In addition, the result in [14] was inactive.

Turning to `Cc1cnc(CNc2cc(-c3ccccc3Cl)ncn2)cn1`, the Potency in assay [1] is greater than 11.4 µM; in assay [3], 15.8 µM (active); in assay [6], greater than 46 µM; in assay [7], greater than 46 µM; in assay [11] it was 20 µM (active). Besides, the figures for the activity change, negative = inhibition in assay [2] and in assay [4] were 2.27% and 3.5%, respectively. The activity, negative = inhibition in assay [5] is 2.17%. For the same compound, the Potency entry in [8], in assay [9], in assay [16] and in assay [13] was “inactive” in each case. Also, in assay [14], the outcome was inactive.
